Data from PubChem BioAssay (NCATS).
Inconclusive results are not listed. Values without a mark were called inactive. The source made the active and inactive calls. Calls come from the whole dose curve; as a rule, active = well fitted cell-killing curve with a large enough effect; inconclusive = small, poorly fitted or top-dose-only effect, or effect the other way; inactive = no such curve, though single readings can be large or run the other way. Positions of bridges follow the written chain, without caps; N, C: chain ends. Non-standard residues stand in square brackets, D forms with d. Residues, ends and D or L forms follow the SMILES beside them. ξ: configuration not given here. *: point of attachment. Octanoyl(6-Me) = CCC(C)CCCCC(=O)*; ξThr(3R) = C[C@@H](O)C(N)C(=O)O; dDab = NCC[C@@H](N)C(=O)O; Dab = NCC[C@H](N)C(=O)O

Assay: Quantitative High-Throughput drug screen in 47 multiple myeloma cell lines against the NCATS MIPE library collection: KMS28BM_JCRB cell viability assay (AID 1919874); note: nearly all actives have a fitted effect of over 35% in size
Conditions: CellTiter-Glo ATP, 48 h; series mostly up to 45.8 µM; viability, % of control: at the top concentration
Procedure, shortened: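 MIPE 4.0 approved/investigational drugs; 500 cells/well; 48 h 37 °C humidified 5% CO2; CTG luminescence readout; DMSO = 100%, media = 0% viability.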
Potency is the fitted concentration of half-maximal effect.

| SMILES | viability, % of control | Potency |
| --- | --- | --- |
| C[C@@]12C[C@@]3(O)O[C@@H](O1)[C@]1(COC(=O)c4ccccc4)[C@@H]3C[C@@]12O[C@@H]1O[C@H](CO)[C@@H](O)[C@H](O)[C@@H]1O | 127% | – |
| O=C(Nc1ccc(Oc2ccnc3[nH]ccc23)c(F)c1)c1cccn(-c2ccc(F)cc2)c1=O | 103% | – |
| O=C(O)C(=O)Nc1cccc(C2=NN=N[N]2)c1 | 116% | – |
| C[C@](Cc1c[nH]c2ccccc12)(NC(=O)OC1C2CC3CC(C2)CC1C3)C(=O)NC[C@H](NC(=O)CCC(=O)O)c1ccccc1 (stereo partly specified) | 124% | – |
| NC1=N[C@H]2[C@H](CS[C@H]2CCCCC(=O)O)N1 | 130% [at 23.2 µM] | – |
| C[C@]12CCC(=O)C=C1[C@@H]1CC1[C@H]1[C@H]3[C@@H]4C[C@H]4[C@@]4(CCC(=O)O4)[C@@]3(C)CC[C@H]12 (stereo partly specified) | – | 11.8 µM (active) |
| NC(=O)c1ncn([C@@H]2O[C@H](CO)[C@@H](O)[C@@H]2O)c1N | 122% | – |
| C[C@H]1O[C@H](O[C@H]2[C@H](O)[C@@H](O)[C@@H](O[C@H]3[C@H](O)[C@@H](O)C(O)O[C@H]3CO)O[C@H]2CO)[C@H](O)[C@@H](O)[C@H]1N[C@H]1C=C(CO)[C@@H](O)[C@H](O)[C@@H]1O (stereo partly specified) | 116% | – |
| C[C@H](CCC(=O)O)[C@H]1CCC2C3C[C@H](O)[C@@H]4C[C@H](O)CC[C@]4(C)C3CC[C@@]21C (stereo partly specified) | 126% | – |
| Cc1ccc([N+](=O)[O-])cc1S(=O)(=O)N(C)N=Cc1cnc2ccc(Br)cn12 | – | 0.0235 µM (active) |
| COc1cc(N2CCC(C(N)=O)CC2)ccc1Nc1nc(N)c(Cl)c(Nc2ccccc2S(=O)(=O)C(C)C)n1 | – | 0.833 µM (active) |
| CC(=O)NC(CS)C(=O)O (stereo unspecified) | 114% | – |
| Cc1cncc2cccc(S(=O)(=O)N3CCCN(C(=O)CN)C[C@@H]3C)c12 | – | 1.18 µM (active) |
| CCOc1cc2c(c(F)c1OCC)C(=N)N(CC(=O)c1cc(N3CCOCC3)c(OC)c(C(C)(C)C)c1)C2 | – | 8.33 µM (active) |
| COc1cc2c(Nc3ccc(Cl)c(Cl)c3F)ncnc2cc1OCC1C[C@@H]2CN(C)C[C@H]2C1 | – | 8.33 µM (active) |
| CCC(C)CCCCC(=O)N[C@@H](CCN)C(=O)NC(C(=O)N[C@H](CCN)C(=O)N[C@@H]1CCNC(=O)C([C@@H](C)O)NC(=O)[C@@H](CCN)NC(=O)[C@@H](CCN)NC(=O)[C@@H](CC(C)C)NC(=O)[C@H](Cc2ccccc2)NC(=O)[C@H](CCN)NC1=O)[C@@H](C)O (stereo partly drawn) ({Octanoyl(6-Me)}-[Dab][ξThr(3R)][dDab][dDab][Dab]F[dL][dDab][dDab][ξThr(3R)]; lactam 4-C) | 122% | – |
| C=C1C[C@@]2(O)O[C@@]3(C[C@H]2C(C)C)[C@H](C)CC[C@H]13 | 142% | – |
| Cc1cc(C(=O)NOCCO)c(Nc2ccc(I)cc2F)n(C)c1=O | 114% | – |

| SMILES | viability, % of control | Potency |
| --- | --- | --- |
| O=c1[nH]c(=O)n([C@H]2C[C@@H](O)[C@@H](CO)O2)cc1F | – | 20.9 µM (active) |
| Cn1cc(-c2ccc3ncc(Cc4ccc5ncccc5c4)n3n2)cn1 | 93.8% | – |
| COc1cc(C[C@@H](CO)[C@H](CO)Cc2ccc(O)c(OC)c2)ccc1O | 122% | – |
| O=S(=O)(O)CCSSCCS(=O)(=O)O | 114% | – |
| C[C@H](NCc1ccc(OCc2cccc(F)c2)cc1)C(N)=O | – | 5.9 µM (active) |
| Cc1cnc(Nc2ccc(CN3CCOCC3)cc2)nc1Nc1cccc(S(=O)(=O)NC(C)(C)C)c1 | – | 4.69 µM (active) |
| OC[C@H]1OC(O)C[C@@H](O)[C@H]1O (stereo partly specified) | 111% | – |
| COc1cc(C=CC(=O)CC(=O)C=Cc2ccc(O)c(OC)c2)ccc1O | – | 10.8 µM (active) |
| Nc1nc(N)c2nc(-c3cccc(O)c3)c(-c3cccc(O)c3)nc2n1 | – | 20.9 µM (active) |
| O=C(NNC(=O)c1ccc(CNS(=O)(=O)c2ccc(F)c(Cl)c2)cc1)c1ccccc1 | 112% | – |
| Cc1cnc(Nc2ccc(N3CCN(C)CC3)cc2)nc1Nc1cccc(S(=O)(=O)NC(C)(C)C)c1 | – | 5.26 µM (active) |
| COc1cc([C@@H]2c3cc4c(cc3[C@@H](O[C@@H]3O[C@@H]5CO[C@@H](c6cccs6)O[C@@H]5[C@H](O)[C@@H]3O)[C@H]3COC(=O)[C@H]23)OCO4)cc(OC)c1O | – | 1.32 µM (active) |
| CN1C(C(=O)Nc2ccccn2)=C(O)c2sc(Cl)cc2S1(=O)=O | 116% | – |
| Nc1cccc2c1C(=O)N(C1CCC(=O)NC1=O)C2=O (stereo unspecified) | 90.6% | – |
| C=C[C@@H]1CN2CCC1C[C@H]2[C@H](O)c1ccnc2ccc(OC)cc12 (stereo partly specified) | 88.2% | – |
| COc1cc(OC)c(NC(=O)Nc2cc(C)on2)cc1Cl | 91.9% | – |
| C=CC1=C(C(=O)O)N2C(=O)[C@@H](NC(=O)C(=NO)c3csc(N)n3)[C@H]2SC1 | 117% | – |
| c1cc(N[C@@H]2CCNC2)nc(-c2cnc3ccc(-c4cn[nH]c4)cn23)c1 | – | 23.5 µM (active) |
